# Shown are actives, neighbours in structure and some others; about 14% of the full set was active somewhere.
# HADH2 inhib = qHTS Assay for Inhibitors of HADH2 (Hydroxyacyl-Coenzyme A Dehydrogenase, Type II); 3-hydroxyacyl-CoA dehydrogenase type-2 (Homo sapiens), Q99714; recombinant HADH2, NADH fluorescence, beta-hydroxybutyryl-CoA; Potency, µM (series often up to 57.1 µM), actives largely listed as inhibitors; actives 3.4% (n = 73,000); AID 886, 2007; note: nearly all actives have a fitted effect of over 60% in size
# Target sequence (Q99714 whole entry, looked up, one chain of several): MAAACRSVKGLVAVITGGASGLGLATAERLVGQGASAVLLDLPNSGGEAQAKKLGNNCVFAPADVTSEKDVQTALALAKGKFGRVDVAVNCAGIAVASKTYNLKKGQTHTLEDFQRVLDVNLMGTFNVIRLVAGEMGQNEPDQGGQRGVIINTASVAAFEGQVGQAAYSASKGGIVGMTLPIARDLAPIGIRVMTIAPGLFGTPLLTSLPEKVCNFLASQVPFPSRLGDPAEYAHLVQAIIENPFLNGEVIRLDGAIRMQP
#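 Read-out: 360 nm excitation, 450 nm emission, kinetic over 4 min. Conditions: His-tagged human HADH2 20 nM, pH 9.0 Tris with Tween-20, 1 mM NAD+, 90 uM beta-hydroxybutyryl-CoA.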
# 4MU fluor = qHTS Assay for Spectroscopic Profiling in 4-MU Spectral Region; actives 11% (n = 59,000); compound autofluorescence, 340/450 nm, 4-MU equivalents; hits give high values; AID 589, 2007; max dye-equivalent concentration, M; in the data active = max dye-equivalent concentration above about 10 nM; inconclusive = mostly about 1.1 nM to 9.6 nM
#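 Compounds in 100 mM Tris, pH 8.0, incubated 15 min at room temperature, then fluorescence read at 340 nm excitation/450 nm emission. Signal converted to 4-MU dye-equivalent concentration using an on-plate six-point 4-MU standard curve.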
# CRE-bla Fsk = Cell signaling CRE-BLA (Fsk stim) | actives 2.5% (n = 71,000) | Potency, µM (highest dose often 38.2 µM), hits mostly activators | AID 662, 2007 | CHO CRE-bla reporter (cAMP response element driving beta-lactamase), forskolin EC10, beta-lactamase ratio; active = well fitted activation curve with a large enough effect in the signal ratio, with a control signal flat, not every such curve was filed as active; inconclusive = small, poorly fitted or top-dose-only effect, or effect the other way, or a change in a side signal; the % refers to the signal ratio
#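 AC50 values, positive or negative, reflect shifts in EC10 NKH 477-induced CRE-bla reporter activity in CHO cells. Incubation lasted 3 h at 37 °C before CCF4 substrate (2 h, room temperature) and ratiometric 460/530 nm reading.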
# A350 autofl = qHTS Assay for Spectroscopic Profiling in A350 Spectral Region; actives 11% (n = 59,000); Compound autofluorescence, 340/450 nm, Alexa 350 dye-equivalents; hits give high values; max dye-equivalent concentration, M; in the data active = max dye-equivalent concentration above about 10 nM; inconclusive = mostly about 1.1 nM to 9.6 nM
# HSD17B inh = qHTS Assay for Inhibitors of HSD17B4, hydroxysteroid (17-beta) dehydrogenase 4; 3-hydroxyacyl-CoA dehydrogenase type-2 (Homo sapiens), Q99714; recombinant HSD17B10, NADH fluorescence kinetic; Potency, µM (series often up to 57.1 µM), usual class: inhibitors; actives 7.6% (n = 75,000); AID 893, 2007;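 note: the protocol describes HADH2 (HSD17B10) and not the HSD17B4 of the title; nearly all actives have a fitted effect of over 70% in size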
#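 His-tagged E. coli-expressed HADH2 at 20 nM in 100 mM Tris-HCl pH 9.0 with 0.01 % Tween-20, preincubated 15 min with compound at room temperature. Reaction with 1 mM NAD+ and 90 uM beta-hydroxybutyryl coenzyme A; NADH fluorescence (360/450 nm) read kinetically over 4 min, last minus first point.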
# AID923 = qHTS Assay for Allosteric/Competitive Inhibitors of Caspase-1: Spectroscopic Profiling in AFC Spectral Region | compound fluorescence, AFC spectral region (405/520 nm) | Potency, µM (titrated, usually from 57.5 µM), actives largely listed as activators | actives 1.1% (n = 75,000) | AID 923, 2007
#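 Titrations up to 57 uM read every 20 sec for 3 min (405/520 nm) with 50 nM caspase 1 and 5 uM Ac-WEHD-AFC, pH 7.5 HEPES buffer. Fluorescence-vs-time intercept gave baseline, scaled against on-plate AFC standard.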
# A number is an active result; 0 = inactive; ? = inconclusive; - = not tested or not shown; [ ] = another dose, or the depositor's remark. Unless noted, calls come from the whole dose curve; as a rule, active = well fitted curve in the direction sought with a large enough effect; inconclusive = small, poorly fitted or top-dose-only effect, or another doubt; inactive = no such curve, though single readings can be large; an effect the other way counts as inactive or inconclusive.
SMILES,HADH2 inhib,4MU fluor,CRE-bla Fsk,A350 autofl,HSD17B inh,AID923
Cc1c(OCc2ccc(C(=O)O)o2)ccc2c3c(c(=O)oc12)CCC3,0[11.4 µM],-,?,-,25µM,0
Cn1c(N)nc2c(nc(OCc3ccccc3)n2[C@@H]2O[C@H](CO)[C@@H](O)[C@@H]2O)c1=O,0[11.4 µM],0,0[7.6 µM],0,0[11.4 µM],0[11.5 µM]
O=C(CSCc1ccc(Cl)cc1)c1ccco1,0,?,0,?,25µM,0
CC(C)C(=O)Nc1cccc(NC(=O)c2cccnc2)c1,0,0,0,0,0,0
CN(C)c1ccc(-c2nccc(NCc3ccccc3)n2)cc1,0,?,?,?,20µM,0
CCn1ncc(Br)c1C(=O)Nc1sc2c(c1C(N)=O)CCC2,0,1.1e-07M,2.5µM,1.5e-07M,3.2µM,0
Cc1ccc(C(C)C)n1C(=O)OC(C)(C)C,0[11.4 µM],-,-,-,0[11.4 µM],0[11.5 µM]
Cc1ccc(C)c(-n2c(N)c(C(N)=O)sc2=S)c1,?,6.4e-08M,?,6.7e-08M,0,0
CCC(=O)N1CCc2cc(S(=O)(=O)N3CCc4ccccc4C3)ccc21,0,0,0,0,0,0
CCOc1cc(S(=O)(=O)N2CC=C(c3ccc(F)cc3)CC2)c(OCC)cc1-n1cnnn1,0,0,0,0,?,0
Cc1noc(NC(=O)Nc2ccccc2F)c1C#N,0[11.4 µM],0,0[7.6 µM],0,0[11.4 µM],0[11.5 µM]
CSCC[C@@H](C(=O)O)N(C)C,0[11.4 µM],0,0[7.6 µM],0,0[11.4 µM],0[11.5 µM]
O=C1C(O)=C(O)C(=O)C(O)=C1O,?,?,0,?,0,0
O=C(Nc1cccc(C(F)(F)F)c1)c1cccnc1,0,2.16e-08M,0,2.21e-08M,0,0
C=CCSSSCC=C,-,-,-,-,0,0
Cc1cc(=O)[nH]c(SCCOc2ccc(OC(C)C)cc2)n1,0,9.6e-08M,0,6.6e-08M,0,0
CCOC(=O)C1=C[C@@]2(CC)CCCN3CCc4c(n1c1ccccc41)C32 (stereo not given in full),-,-,-,-,0,0
O=C(O)c1ccccc1C(=O)Nc1cc2c(cc1Br)-c1ccccc1C2=O,0[11.4 µM],0,0[7.6 µM],0,0[11.4 µM],0[11.5 µM]
NC(=O)c1ccccc1NS(=O)(=O)Cc1ccccc1,10µM,-,0,-,31.6µM,0
O=C(O)CCC(=O)c1ccc[nH]1,0[11.4 µM],0,0[7.6 µM],0,0[11.4 µM],0[11.5 µM]
N#Cc1cccc(-c2nccc(NCc3cccnc3)n2)c1,0,0,?,0,?,0
COCCNc1nc(C)nc2c1nc(-c1ccccc1)n2CCN(C)C,?,-,?,-,32µM,0
CC(=O)O[C@@H]1CC(C)=C2[C@H]1[C@H](C)CC[C@H]2/C=C(\C)C(=O)O,0,-,0,-,0,0
COC(=O)c1ccc(CSc2ncnc3c2oc2ccccc23)o1,0,0,2.5µM,0,0,0
O=C(Nc1ccc2nc3n(c(=O)c2c1)CCCCC3)c1ccccn1,0,-,13µM,-,0,0
SMILES,HADH2 inhib,4MU fluor,CRE-bla Fsk,A350 autofl,HSD17B inh,AID923
O=S(=O)(c1ccc2c(c1)C(=NO)c1cc(S(=O)(=O)N3CCCCC3)ccc1-2)N1CCCCC1,0,3.3e-08M,?,3.1e-08M,32µM,0
N#Cc1cccc(-c2nccc(NCc3ccccc3)n2)c1,0,4.3e-08M,?,4.8e-08M,0,0
O=C(Nc1ccc2c(c1)OCO2)c1cnn2c(C(F)(F)F)cc(-c3ccco3)nc12,0,-,5µM,-,0,0
O=C(Nc1ccc(F)cc1Cl)c1ccc2c(=O)n3c(nc2c1)CCCCC3,0,0,0,0,0,0
CCOC(=O)CNC(=O)c1nn(-c2ccc(OCC)cc2)c(=O)c2ccccc12,0,1.3e-08M,?,1.2e-08M,0,0
CCOC(=O)c1sc(NC(=O)CSc2nncs2)c(C(=O)OCC)c1C,0,0,3.2µM,0,0,0
COc1ccc(NC(=O)N2CCC3(CC2)CCN(C(=O)c2ccco2)CC3)cc1,0,0,0,0,0,0
CCOC(=O)C1CCN(C(=O)CCNC(=O)c2cc(OC)c(OC)c(OC)c2)CC1,0,3.66e-08M,0,?,0,0
CCOC(=O)Cc1csc(NC(=O)c2csc(C)c2)n1,0,0,0,0,0,0
CC(C)(c1cc(Br)c(O)c(Br)c1)c1cc(Br)c(O)c(Br)c1,15.8µM,-,?,-,10µM,0
CC(=O)N[C@@H]1CONC1=O,0[11.4 µM],0,0[7.6 µM],0,0[11.4 µM],0[11.5 µM]
CCOC(=O)c1c(NC(=O)c2ccc(-n3cnnn3)cc2)sc2c1CCCC2,0,1.4e-08M,?,1.3e-08M,0,0
COCCNc1nc(C)nc2c1nc(-c1ccccc1)n2C1CCN(Cc2ccccc2)C1 (stereo not given),0,-,?,-,32µM,0
CCOC(=O)c1sc(NC(=O)CSc2nnnn2-c2ccc(C)cc2)c(C(=O)OCC)c1C,0,0,0,0,0,0
CN(C)CCCNc1ncnc2nc[nH]c12,0[11.4 µM],0,0[7.6 µM],0,0[11.4 µM],0[11.5 µM]
O=C(O)C(Cl)(c1ccccc1)c1ccccc1,0[11.4 µM],0,0[7.6 µM],0,0[11.4 µM],0[11.5 µM]
CCOC(=O)Cc1csc(NC(=O)c2cnc3scc(C)n3c2=O)n1,0,1.6e-08M,0,1.5e-08M,0,0
O=C(NCc1cccs1)c1cccnc1C(=O)O,0,0,0,0,0,0
CCC(=O)Nc1ccc(C(=O)n2ccc(C)n2)cc1,0,4.26e-08M,0,3.9e-08M,0,0
O=C(NCCNC(=O)C(c1ccccc1)c1ccccc1)c1ccco1,0,0,0,0,0,0
Cc1nc(NCc2ccccc2)c2nc(-c3ccccc3)n(CCN(C)C)c2n1,?,-,0,-,32µM,0
COc1ccc(-c2nnnn2C)cc1S(=O)(=O)NCCc1ccccc1,0,-,0,-,0,0
CCOC(=O)c1c(NC(=O)c2nn(CC)cc2Br)sc(C)c1C,0,4.9e-07M,3.2µM,4.8e-07M,0,0
Cc1cc(C)cc([N+](=O)[O-])c1,0,-,0,-,0,0
CCOC(=O)C1CCN(Cc2c(O)ccc3ccccc23)CC1,0,8.5e-08M,0,9.3e-08M,?,0
CN=c1oc2ccc(Cl)cc2cc1C(N)=O,0,?,0,?,25µM,0

# High-throughput results as filed in PubChem.
